Results from the supplement of paper PMC11732987, “Enantioselective OTUD7B fragment discovery through chemoproteomics screening and high-throughput optimisation” (Communications Chemistry, 2025).

Columns and labels:
Test in all cases: log2 ratio of Biotin-Ahx-Ub-VS probe labelling (fragment/DMSO); higher = less target engagement (more negative = stronger competition), active = hit call of the paper (q ≤ 0.05, log2 ratio ≤ -1)
Settings in all cases: compound concentration: 200 uM; treatment time: 3 h
USP34 = USP34 (UniProt Q70CQ2)
Chain of USP34 (Q70CQ2 whole entry, the tested form may be a part): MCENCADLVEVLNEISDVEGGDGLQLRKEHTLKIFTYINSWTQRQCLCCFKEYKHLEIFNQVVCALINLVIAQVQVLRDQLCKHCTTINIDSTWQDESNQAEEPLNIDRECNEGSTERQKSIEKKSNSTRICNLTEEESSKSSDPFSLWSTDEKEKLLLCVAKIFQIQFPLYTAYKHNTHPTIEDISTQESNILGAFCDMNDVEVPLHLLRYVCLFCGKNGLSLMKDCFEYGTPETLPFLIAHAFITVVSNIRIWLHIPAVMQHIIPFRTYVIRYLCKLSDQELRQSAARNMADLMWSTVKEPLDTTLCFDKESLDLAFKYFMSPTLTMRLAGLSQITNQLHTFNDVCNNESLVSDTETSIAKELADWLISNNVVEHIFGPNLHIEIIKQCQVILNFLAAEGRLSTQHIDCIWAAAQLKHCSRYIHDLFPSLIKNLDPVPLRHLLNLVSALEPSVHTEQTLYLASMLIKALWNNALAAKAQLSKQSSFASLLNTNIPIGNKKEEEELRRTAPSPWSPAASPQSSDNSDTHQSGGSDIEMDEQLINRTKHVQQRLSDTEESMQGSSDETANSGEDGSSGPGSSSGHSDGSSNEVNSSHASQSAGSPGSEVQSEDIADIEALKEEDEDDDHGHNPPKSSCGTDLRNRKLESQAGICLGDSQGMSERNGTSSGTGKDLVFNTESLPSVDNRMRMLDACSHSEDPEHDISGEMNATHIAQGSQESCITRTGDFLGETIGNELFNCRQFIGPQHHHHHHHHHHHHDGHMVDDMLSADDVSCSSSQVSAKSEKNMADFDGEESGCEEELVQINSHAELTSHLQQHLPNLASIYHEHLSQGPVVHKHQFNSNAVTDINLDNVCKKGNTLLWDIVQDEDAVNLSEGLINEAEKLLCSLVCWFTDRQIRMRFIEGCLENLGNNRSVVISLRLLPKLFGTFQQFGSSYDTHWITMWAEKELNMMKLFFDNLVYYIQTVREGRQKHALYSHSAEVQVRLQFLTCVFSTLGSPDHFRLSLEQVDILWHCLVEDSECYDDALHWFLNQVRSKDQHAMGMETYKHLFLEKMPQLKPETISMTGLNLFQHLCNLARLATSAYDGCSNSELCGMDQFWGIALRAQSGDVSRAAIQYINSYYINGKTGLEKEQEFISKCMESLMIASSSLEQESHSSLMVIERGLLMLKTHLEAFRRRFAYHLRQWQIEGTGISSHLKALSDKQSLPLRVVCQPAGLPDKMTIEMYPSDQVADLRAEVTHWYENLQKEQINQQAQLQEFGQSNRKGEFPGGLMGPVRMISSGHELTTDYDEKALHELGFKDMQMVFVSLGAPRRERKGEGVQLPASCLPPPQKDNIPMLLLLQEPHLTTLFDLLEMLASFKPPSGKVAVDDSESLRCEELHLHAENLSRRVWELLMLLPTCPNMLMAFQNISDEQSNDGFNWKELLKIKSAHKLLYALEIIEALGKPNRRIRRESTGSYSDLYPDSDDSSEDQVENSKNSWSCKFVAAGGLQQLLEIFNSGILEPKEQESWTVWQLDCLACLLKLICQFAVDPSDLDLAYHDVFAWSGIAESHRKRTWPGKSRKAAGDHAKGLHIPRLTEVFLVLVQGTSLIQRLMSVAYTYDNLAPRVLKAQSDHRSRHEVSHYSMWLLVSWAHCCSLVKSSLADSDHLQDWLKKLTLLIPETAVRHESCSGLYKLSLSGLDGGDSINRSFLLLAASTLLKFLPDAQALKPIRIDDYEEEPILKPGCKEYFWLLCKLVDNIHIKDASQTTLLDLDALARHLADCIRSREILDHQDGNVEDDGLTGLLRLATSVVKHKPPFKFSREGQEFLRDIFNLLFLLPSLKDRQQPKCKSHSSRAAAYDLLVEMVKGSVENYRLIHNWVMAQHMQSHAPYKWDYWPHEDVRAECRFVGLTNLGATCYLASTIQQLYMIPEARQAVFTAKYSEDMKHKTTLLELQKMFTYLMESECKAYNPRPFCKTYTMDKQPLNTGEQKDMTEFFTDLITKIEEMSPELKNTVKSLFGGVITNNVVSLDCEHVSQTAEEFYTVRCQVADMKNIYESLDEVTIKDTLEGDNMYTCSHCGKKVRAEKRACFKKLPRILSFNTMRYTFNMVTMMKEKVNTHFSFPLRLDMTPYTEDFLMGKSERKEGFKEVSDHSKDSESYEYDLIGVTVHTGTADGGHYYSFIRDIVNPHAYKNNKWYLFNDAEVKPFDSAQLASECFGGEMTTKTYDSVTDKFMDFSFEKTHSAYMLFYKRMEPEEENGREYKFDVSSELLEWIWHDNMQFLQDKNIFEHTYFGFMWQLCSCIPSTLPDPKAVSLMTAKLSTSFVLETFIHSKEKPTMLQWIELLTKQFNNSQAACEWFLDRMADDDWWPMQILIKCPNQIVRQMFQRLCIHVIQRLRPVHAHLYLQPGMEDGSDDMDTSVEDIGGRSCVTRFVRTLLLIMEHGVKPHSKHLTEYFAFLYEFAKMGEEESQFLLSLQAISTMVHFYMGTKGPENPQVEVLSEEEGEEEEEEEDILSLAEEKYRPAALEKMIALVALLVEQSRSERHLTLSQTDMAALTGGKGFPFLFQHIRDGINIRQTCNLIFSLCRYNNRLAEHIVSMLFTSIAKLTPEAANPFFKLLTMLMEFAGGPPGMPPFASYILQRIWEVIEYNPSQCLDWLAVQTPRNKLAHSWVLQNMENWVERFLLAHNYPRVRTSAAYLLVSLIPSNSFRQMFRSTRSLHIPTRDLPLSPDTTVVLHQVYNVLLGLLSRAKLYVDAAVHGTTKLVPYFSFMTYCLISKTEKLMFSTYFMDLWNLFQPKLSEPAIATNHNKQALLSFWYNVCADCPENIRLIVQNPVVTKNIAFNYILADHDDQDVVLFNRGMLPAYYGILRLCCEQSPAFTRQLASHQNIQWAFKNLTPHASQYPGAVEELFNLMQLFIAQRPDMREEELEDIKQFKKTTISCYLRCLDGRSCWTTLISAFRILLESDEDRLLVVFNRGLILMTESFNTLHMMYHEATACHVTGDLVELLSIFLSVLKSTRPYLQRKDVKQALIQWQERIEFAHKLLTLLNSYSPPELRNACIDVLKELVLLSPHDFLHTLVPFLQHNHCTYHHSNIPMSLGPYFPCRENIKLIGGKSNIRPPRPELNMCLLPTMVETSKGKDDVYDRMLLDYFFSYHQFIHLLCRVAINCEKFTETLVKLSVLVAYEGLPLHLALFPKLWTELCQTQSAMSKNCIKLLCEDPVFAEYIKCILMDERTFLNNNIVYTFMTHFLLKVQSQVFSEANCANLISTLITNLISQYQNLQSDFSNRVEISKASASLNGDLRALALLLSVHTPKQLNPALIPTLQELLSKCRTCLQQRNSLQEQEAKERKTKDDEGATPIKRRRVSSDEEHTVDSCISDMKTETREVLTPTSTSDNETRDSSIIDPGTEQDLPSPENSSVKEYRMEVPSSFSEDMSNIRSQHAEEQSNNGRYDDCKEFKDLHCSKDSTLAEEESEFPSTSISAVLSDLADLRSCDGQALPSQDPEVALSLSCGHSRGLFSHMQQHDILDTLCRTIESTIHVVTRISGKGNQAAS
Outline: (§1)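 Labelled DUBs from HEK293T lysate were NeutrAvidin-enriched, digested with LysC and trypsin, and run by diaPASEF LC-MS/MS. Before that, each 495 µg sample in Tris/CHAPS/IGEPAL buffer with protease inhibitors was treated in triplicate with fragment at 200 µM or vehicle for 3 h, then with Biotin-Ahx-Ub-VS at 0.5 µM final for 1 h. Values are average log2 ratios of fragment over vehicle by unpaired t-test, based on global-median-normalised Spectronaut label-free quantities from proteins with ≥2 unique peptides.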

USP36 = target: T1, USP36 (UniProt Q9P275)
T1 sequence (whole entry): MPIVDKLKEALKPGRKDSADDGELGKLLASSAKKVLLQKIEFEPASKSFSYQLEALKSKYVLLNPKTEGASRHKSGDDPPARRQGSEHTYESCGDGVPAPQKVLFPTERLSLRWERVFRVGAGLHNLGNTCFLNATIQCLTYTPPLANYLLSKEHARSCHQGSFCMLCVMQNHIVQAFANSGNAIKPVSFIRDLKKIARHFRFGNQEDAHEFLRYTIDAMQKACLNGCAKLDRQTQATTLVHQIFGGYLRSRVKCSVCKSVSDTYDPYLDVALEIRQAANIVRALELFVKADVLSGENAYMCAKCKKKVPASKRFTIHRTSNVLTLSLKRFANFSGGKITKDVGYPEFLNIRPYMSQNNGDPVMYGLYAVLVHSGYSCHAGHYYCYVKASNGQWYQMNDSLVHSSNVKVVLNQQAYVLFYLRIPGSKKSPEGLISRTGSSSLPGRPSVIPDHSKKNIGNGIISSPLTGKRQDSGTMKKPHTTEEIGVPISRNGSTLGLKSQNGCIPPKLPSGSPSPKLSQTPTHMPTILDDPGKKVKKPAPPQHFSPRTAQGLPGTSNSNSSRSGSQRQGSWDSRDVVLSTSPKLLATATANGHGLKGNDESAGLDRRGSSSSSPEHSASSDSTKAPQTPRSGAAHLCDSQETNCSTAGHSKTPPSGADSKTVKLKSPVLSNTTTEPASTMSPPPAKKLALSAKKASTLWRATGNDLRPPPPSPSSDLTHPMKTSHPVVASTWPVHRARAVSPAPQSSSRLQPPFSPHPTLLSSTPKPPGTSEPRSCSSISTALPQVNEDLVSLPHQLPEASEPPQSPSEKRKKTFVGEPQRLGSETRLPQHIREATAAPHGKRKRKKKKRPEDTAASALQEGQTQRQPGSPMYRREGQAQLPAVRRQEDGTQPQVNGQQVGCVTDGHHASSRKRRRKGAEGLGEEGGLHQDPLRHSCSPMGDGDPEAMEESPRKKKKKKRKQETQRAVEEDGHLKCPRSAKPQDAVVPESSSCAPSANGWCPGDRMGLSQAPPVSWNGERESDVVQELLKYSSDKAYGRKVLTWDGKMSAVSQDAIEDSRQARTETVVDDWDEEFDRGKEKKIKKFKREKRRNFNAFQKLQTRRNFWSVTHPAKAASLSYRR
Outline: as §1

USP38 = target: T2, USP38 (UniProt Q8NB14)
T2 sequence (whole entry): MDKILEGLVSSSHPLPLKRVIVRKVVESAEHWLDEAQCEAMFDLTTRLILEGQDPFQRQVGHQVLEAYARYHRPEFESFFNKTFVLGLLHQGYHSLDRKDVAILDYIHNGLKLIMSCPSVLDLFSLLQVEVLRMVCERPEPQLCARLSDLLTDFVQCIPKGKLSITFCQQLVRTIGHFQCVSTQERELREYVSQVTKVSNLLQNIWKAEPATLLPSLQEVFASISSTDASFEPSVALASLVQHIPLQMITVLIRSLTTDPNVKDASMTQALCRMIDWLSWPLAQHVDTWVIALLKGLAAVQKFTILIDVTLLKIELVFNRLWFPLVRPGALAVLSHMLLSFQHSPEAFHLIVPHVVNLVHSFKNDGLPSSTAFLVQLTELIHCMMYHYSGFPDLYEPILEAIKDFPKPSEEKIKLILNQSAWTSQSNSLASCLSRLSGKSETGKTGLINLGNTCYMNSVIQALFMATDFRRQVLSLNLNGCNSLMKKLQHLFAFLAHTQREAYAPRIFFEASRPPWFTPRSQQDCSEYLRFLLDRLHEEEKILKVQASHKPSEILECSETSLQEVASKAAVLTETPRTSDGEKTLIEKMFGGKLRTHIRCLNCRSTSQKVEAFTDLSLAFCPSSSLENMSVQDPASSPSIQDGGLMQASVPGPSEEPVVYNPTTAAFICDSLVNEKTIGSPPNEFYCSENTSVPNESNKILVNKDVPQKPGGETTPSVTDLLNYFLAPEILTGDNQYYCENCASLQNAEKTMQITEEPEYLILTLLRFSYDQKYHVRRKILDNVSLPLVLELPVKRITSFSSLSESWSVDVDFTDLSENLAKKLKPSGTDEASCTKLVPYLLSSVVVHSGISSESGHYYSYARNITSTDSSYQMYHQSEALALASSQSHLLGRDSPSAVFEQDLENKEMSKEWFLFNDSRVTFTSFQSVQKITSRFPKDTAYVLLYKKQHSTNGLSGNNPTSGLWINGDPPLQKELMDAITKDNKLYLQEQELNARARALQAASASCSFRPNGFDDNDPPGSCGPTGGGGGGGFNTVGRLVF
Outline: as §1

USP39 = target: T3, USP39 (UniProt Q53GS9)
T3 sequence (whole entry): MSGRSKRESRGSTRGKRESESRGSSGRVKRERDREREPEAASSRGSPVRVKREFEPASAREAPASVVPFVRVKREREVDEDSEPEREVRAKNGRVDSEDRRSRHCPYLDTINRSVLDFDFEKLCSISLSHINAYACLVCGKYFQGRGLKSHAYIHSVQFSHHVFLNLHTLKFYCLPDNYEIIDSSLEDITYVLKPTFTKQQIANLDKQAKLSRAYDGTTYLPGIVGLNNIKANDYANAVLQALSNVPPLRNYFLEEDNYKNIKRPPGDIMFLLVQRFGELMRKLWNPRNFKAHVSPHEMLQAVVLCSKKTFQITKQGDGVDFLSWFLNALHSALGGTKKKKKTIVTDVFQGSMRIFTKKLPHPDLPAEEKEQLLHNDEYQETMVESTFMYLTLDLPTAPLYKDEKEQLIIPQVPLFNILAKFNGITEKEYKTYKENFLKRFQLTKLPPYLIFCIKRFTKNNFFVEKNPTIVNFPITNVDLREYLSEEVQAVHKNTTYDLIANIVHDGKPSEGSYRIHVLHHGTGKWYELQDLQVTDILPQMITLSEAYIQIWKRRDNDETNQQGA
Outline: as §1

USP4 = target: T4, USP4 (UniProt Q13107)
T4 sequence (whole entry): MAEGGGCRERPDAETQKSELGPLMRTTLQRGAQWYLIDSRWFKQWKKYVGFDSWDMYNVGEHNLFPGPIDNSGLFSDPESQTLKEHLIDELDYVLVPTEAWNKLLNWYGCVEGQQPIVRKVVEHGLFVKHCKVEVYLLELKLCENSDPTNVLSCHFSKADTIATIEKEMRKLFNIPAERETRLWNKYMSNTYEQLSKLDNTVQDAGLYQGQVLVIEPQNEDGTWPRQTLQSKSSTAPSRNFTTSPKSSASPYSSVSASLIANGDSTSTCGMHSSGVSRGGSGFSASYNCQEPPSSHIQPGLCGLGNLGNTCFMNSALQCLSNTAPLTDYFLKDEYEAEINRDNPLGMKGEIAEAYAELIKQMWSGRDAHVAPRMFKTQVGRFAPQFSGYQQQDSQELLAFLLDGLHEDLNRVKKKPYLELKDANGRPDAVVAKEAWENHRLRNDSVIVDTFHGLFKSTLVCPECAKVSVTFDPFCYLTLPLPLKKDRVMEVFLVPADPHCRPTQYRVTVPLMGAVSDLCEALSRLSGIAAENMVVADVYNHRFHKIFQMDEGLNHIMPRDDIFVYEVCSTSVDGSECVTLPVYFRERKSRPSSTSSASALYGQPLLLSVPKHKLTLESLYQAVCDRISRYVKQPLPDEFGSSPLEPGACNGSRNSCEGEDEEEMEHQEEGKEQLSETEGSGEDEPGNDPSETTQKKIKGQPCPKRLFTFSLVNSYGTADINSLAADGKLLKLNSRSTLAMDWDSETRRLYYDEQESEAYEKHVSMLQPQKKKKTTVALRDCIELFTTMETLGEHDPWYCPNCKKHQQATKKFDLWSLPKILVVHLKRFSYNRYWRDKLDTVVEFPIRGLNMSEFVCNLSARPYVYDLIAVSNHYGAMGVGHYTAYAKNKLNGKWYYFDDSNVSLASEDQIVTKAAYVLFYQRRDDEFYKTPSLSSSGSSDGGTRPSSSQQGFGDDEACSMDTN
Outline: as §1

Measured: log2 ratio of Biotin-Ahx-Ub-VS probe labelling

O=C(CCl)NC1CCS(=O)(=O)c2ccccc21 (stereo not given)
inactive: USP34 -0.0259 | USP36 -0.0862 | USP38 -0.432 | USP39 -0.117 | USP4 -0.0115
